# Reference: PubChem BioAssay AID1259313 (Sanford-Burnham Center for Chemical Genomics, 2017)
# The campaign covered roughly 340,000 compounds. About 8,500 (2.5%) were called active. This is one part of a sample in which actives are shown more often than they occur. Unmarked numbers belong to inactive results.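 How the source made its calls: active means melting temperature shift of at least 10% of the positive control shift, at one fixed dose; inactive means the rest.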
# System: Glutamate receptor ionotropic, NMDA 3A (GRIN3A) ligand-binding domain
# Assay: NR3A LBD thermal stabilization by compounds – biophysical, differential scanning fluorimetry, uHTS, primary screen (AID 1259313)
# Conditions: at 25 µM, stronger effect = higher value, 0% = protein alone, 100% = glycine-bound protein
row,Compound,Tm shift relative to glycine control
1,Cc1onc(-c2c(F)cccc2Cl)c1C(=O)Nc1cccc(S(=O)(=O)N2CCCCC2)c1,-2.74%
2,Cc1ccc(C(=O)c2ccc(N3CCN(C)CC3)c([N+](=O)[O-])c2)cc1,-4.39%
3,COC(=O)Cc1ccc(NC(=S)NCc2ccc(Cl)cc2)cc1,-5.66%
4,C=C(C)C1CC=C(C)/C(=N/NC(=O)CCCNc2cccc(C)c2)C1 (configuration not stated),-0.09%
5,O=C1/C(=C\c2ccc([N+](=O)[O-])cc2)CS(=O)(=O)C/C1=C/c1ccc([N+](=O)[O-])cc1,-9.77%
6,Cc1ccc(C(=O)Nc2nc3ccc(Cl)cc3s2)o1,11.1% (active)
7,NS(=O)(=O)c1ccc(NC(=S)Nc2ccc(Br)c(Cl)c2)cc1,26.7% (active)
8,O=C(O)c1ccc(NC(=O)c2cn(-c3ccccc3)nc2-c2ccc(Cl)cc2)cc1,12% (active)
9,CCCc1cc(-c2nc(-c3ccc(C)cc3)cs2)ccn1,-8.16%
10,Cc1ccccc1NC(=O)C(C)c1ccc(-c2ccccc2)c(F)c1 (configuration not stated),-4.35%
11,CSc1cccc(NC(=S)N(Cc2ccccc2)Cc2ccccn2)c1,-4.28%
12,O=C(COC(=O)c1c(Cl)cccc1Cl)Nc1cccc(S(=O)(=O)NC2=NCCCCC2)c1,1.06%
13,COC(=O)Cn1c(=NC(=O)c2cc(OC)c(OC)c(OC)c2)sc2cc(OC)ccc21,4.34%
14,CN(C)CCNc1ccc(-c2n[nH]c(=O)c3ccccc23)cc1[N+](=O)[O-],-4.51%
15,COc1ccc(NC(=O)CSCc2ccc([N+](=O)[O-])cc2)cc1OC,4.6%
16,Cc1cc(Cl)c(S(=O)(=O)Nc2ccc3c(c2)OCCO3)cc1OCC(N)=O,5.63%
17,O=C(O)CSc1ccc(S(=O)(=O)N2CCCC2)cn1,0.42%
18,O=C(CO/N=C/c1ccc(OC(F)F)cc1)NCc1ccc(F)cc1,-0.25%
19,COc1ccc(CNC(=O)C[C@H]2C[C@H](C(=O)N3CCOCC3)[C@@]3(CCC4CCCC4)c4[nH]c5ccc(Cl)cc5c4CCN3C2=O)cc1OC,10% (active)
20,Cc1cccc(CC(=O)N2CCN=C2SCc2ccc([N+](=O)[O-])cc2)c1,-0.64%
21,O=C(c1ccc(OC2CCN(Cc3ccccn3)CC2)cc1)N1CCCCCC1,0.85%
22,Cc1ccc(S(=O)(=O)N2CCC3(CC2)OCCO3)c(C)c1,-0.77%
23,O=C(NC(Cc1ccc(O)cc1)C(=O)O)/C(=C/c1ccccc1)NC(=O)c1ccccc1 (configuration not stated),-1.28%

row,Compound,Tm shift relative to glycine control
1,COc1ccc(Cl)cc1NC(=O)COc1ccc2c(c1)OCO2,-1.71%
2,Brc1ccccc1CN1CCC(Cc2ccccc2)CC1,0.68%
3,CC(=O)c1ccccc1NC(=O)C1CC(=O)N(c2ccc3c(c2)OCCO3)C1 (configuration not stated),-0.26%
4,Cc1cccc(C(=O)Nc2ccc(C(=O)N/N=C/c3cccc(C)n3)cc2)c1,-13.7%
5,COc1ccc(OC)c(-c2csc(NC(=O)COC(=O)C3CC3)n2)c1,-1.41%
6,COc1ccc2nc(SCC(=O)Nc3c(C)cc(C)cc3C)[nH]c2c1,2.89%
7,Cc1cccc(Nc2nc3c(S(=O)(=O)c4ccccc4)nnn3c3ccccc23)c1C,1.31%
8,COc1ccc2c(CC(=O)OCC(=O)NC(N)=O)coc2c1,-1.31%
9,CC1CCN(C(=O)COC(=O)CCC(=O)c2cccs2)CC1,0.85%
10,O=P(O)(CP(=O)(c1ccccc1)c1ccccc1)c1ccccc1O,-4.72%
11,CSC(=S)N/N=C/c1c[nH]c2ccccc12,30.1% (active)
12,CCN1C(=O)[C@H]2[C@@H](c3ccc(-c4ccc(OC)cc4)cc3)N[C@@](Cc3ccccc3)(C(=O)OC)[C@H]2C1=O,-3.39%
13,Nc1nonc1-n1nnc(C(=O)N/N=C\c2ccncc2)c1CN1CCCCC1,0.45%
14,Cc1ccc(-c2csc(-c3c[nH]c4ccccc34)n2)cc1,25.6% (active)
15,CN(C)c1ccc(NC(=S)N(CCc2ccccc2)C2CC(=O)N(c3c(Cl)cccc3Cl)C2=O)cc1 (configuration not stated),-2.73%
16,CC(NC(=O)C(=O)N/N=C/c1ccc(Cl)cc1)c1ccccc1 (configuration not stated),-8.19%
17,COc1ccc(NS(=O)(=O)c2cc(NC(=O)CC(=O)c3ccc([N+](=O)[O-])cc3)ccc2C)cc1,24% (active)
18,CN(CC(=O)Nc1c(Cl)cccc1Cl)C(=O)CNC(=O)C1CCCCC1,0.17%
19,Cc1ccc(C)c(NC(=O)c2ccc(OC(=O)c3ccco3)cc2)c1,-0.45%
20,CN(CCO)c1ccc(/C=N/Nc2nncc3ccccc23)cc1,3.23%
21,Cc1ccc(C)c(NC(=O)c2cc(-c3cc(C)cc(C)c3O)n[nH]2)c1,0.62%
22,O=C(COc1ccc2ccccc2c1)N1CCN(C(=O)c2cccs2)CC1,0.47%
23,Cc1ccc(-c2nn(-c3ccccc3)cc2C(=O)Nc2cccc(S(=O)(=O)N3CCOCC3)c2)cc1,10.7% (active)

row,Compound,Tm shift relative to glycine control
1,CN(CC1CCCN(CCc2cccc(C(F)(F)F)c2)C1)C(=O)c1ccc2nc[nH]c2c1 (configuration not stated),1.25%
2,Cc1ccc(NC(=O)Cc2nc(COC(=O)C(C)NS(=O)(=O)c3ccc(C)cc3)cs2)cc1 (configuration not stated),-1.68%
3,O=C(NCc1ccccc1)c1ccc(S(=O)(=O)Nc2cccc(C(F)(F)F)c2)cc1,8.53%
4,Cc1ccc(S(=O)(=O)N(CC(=O)Nc2cccc([N+](=O)[O-])c2)Cc2ccc(Cl)cc2)cc1,3.38%
5,CCOc1ccc(CN2CCN(Cc3ccc(C)o3)CC2CCO)cc1 (configuration not stated),1.84%
6,C=CCn1c(SCc2ccc(C(=O)NCCO)cc2)nc2ccccc2c1=O,-2.22%
7,Cc1cc(CN(C)C(=O)c2cc(COc3ccc(C)c(C)c3)on2)n[nH]1,-0.56%
8,O=C(NCCCn1ccnc1)/C(=C\c1ccccc1F)NC(=O)c1ccccc1,-0.09%
9,COc1cc(NC(=O)c2ccc3c(c2)OCO3)ccc1NC(=O)c1cccs1,26.8% (active)
10,CC(C)C(C(=O)NCc1ccco1)N(CC1CCCO1)C(=O)CNS(=O)(=O)c1ccc(F)cc1 (configuration not stated),0.85%
11,S=C1NC(c2ccccc2)=NCN1c1ccc(Br)cc1,-1.51%
12,COc1cc(S(=O)(=O)N2CCN(C(=O)C3CC3)CC2)ccc1NC(C)=O,1.2%
13,CC(C)=CCN1CCN(Cc2ccc(Oc3ncccn3)cc2)CC1CCO (configuration not stated),0.09%
14,Clc1ccc(Cc2nnc(-c3cccs3)o2)cc1,-0.55%
15,C=C(C)Cn1c(C)cc(C)c(S(=O)(=O)c2ccccc2C)c1=O,2.34%
16,COc1ccc(-n2cnnc2SCC(=O)Nc2cccc([N+](=O)[O-])c2)cc1,-0.86%
17,CCN(CC(=O)NC(C)C)C(=O)c1cc(S(=O)(=O)N2CCCCC2)ccc1N1CCCCC1,-0.99%
18,COc1ccc(CCNC(=O)COC(=O)Cc2cccc(F)c2)cc1,15.5% (active)
19,O=C(Nc1ccc(C(F)(F)F)cc1)c1cccc(-n2cnnn2)c1,-5.14%
20,CC(C)NS(=O)(=O)c1ccc(NC(=O)c2cccnc2)cc1,0.24%
21,O=C(NN1C(=O)C2C3C=CC(O3)C2C1=O)c1ccncc1 (configuration not stated),2.17%
22,O=C(COC(=O)C1CC2CCCC(C1)C2=O)NC(=O)c1ccccc1 (configuration not stated),-1.22%
23,O=C(Nc1ccnc(-c2ccncc2)n1)c1cccs1,-0.64%

row,Compound,Tm shift relative to glycine control
1,CSc1ncccc1C(=O)Nc1nc2ccc(F)cc2s1,11.6% (active)
2,O=C(Oc1ccc(F)cc1)N1CCOCC1,1.08%
3,Nc1ccc(S(=O)(=O)Nc2nccc(/C=C/c3ccc(Br)s3)n2)cc1,3.72%
4,C[C@H](NC(=O)C1CC(=O)N(c2ccc3c(c2)OCCO3)C1)C(=O)N1CCC(C(=O)O)CC1 (some centres not stated),-0.91%
5,O=C(Nc1ccc(Cl)cc1)N1CCc2[nH]c3ccccc3c2C1,250% (active)
6,Cn1c(Cc2cccc3ccccc23)nnc1SCC(=O)N1CCN(c2cccc(Cl)c2)CC1,5.43%
7,CCn1c(SCc2cccc(C(=O)O)c2)nnc1-c1ccc(Cl)cc1,-0.55%
8,O=C(CSc1ccc(/C=N/NC(=O)c2cccc(F)c2)o1)Nc1ccccc1,12.4% (active)
9,Cc1cc(NC(=O)Nc2ccc(Cl)cc2)n(-c2ccccc2)n1,3.84%
10,Cc1nc2ccc(NC(=O)C3CCCCC3)cc2s1,-3.66%
11,Cc1c(S(=O)(=O)NCc2ccccc2)c(=O)n(C)c(=O)n1C,-0.41%
12,COc1cc(CO)ccc1OCC(=O)Nc1cccc2ccccc12,1.02%
13,Cc1ccc(O)c(/C=N/NC(=O)COc2ccc3c(C)cc(=O)oc3c2)c1,16.8% (active)
14,Cc1cc(C)cc(NC(=O)C(OC(=O)c2ccc(O)cc2)c2ccccc2)c1 (configuration not stated),10.5% (active)
15,COc1ccc(CCNC(=O)CCc2ccccc2O)cc1OC,19.5% (active)
16,Cc1ccc2oc(=O)c3cnn(CC(=O)N4CCN(c5ccccn5)CC4)c3c2c1,0.6%
17,COc1cc(/C=N/NC(=O)CCc2n[nH]c(=O)[nH]c2=O)ccc1O,0.39%
18,Cc1cccc(C(=O)NCC(=O)OCC(=O)N(C)CC(=O)Nc2ccccc2Cl)c1,-0.85%
19,C=C(C)COc1ccc(-c2nc(N)ncc2-c2ccccc2OC)c(O)c1,-3.37%
20,COc1ccc(Br)cc1/C=N/Nc1ccc(S(=O)(=O)Nc2ccccc2C(=O)O)cc1[N+](=O)[O-],503% (active)
21,COc1ccc(N2CCN(C(=S)Nc3ccc(S(N)(=O)=O)cc3)CC2)cc1,1.93%
22,C=CCOc1c(CNn2cn[nH]c2=S)cccc1OC,1.48%
23,CCn1c(=S)sc2c(=O)n(CC(=O)Nc3ccc(OC)cc3)c(C)nc21,-1.05%
